According to the supplement of paper PMC7595190:
Values without a mark were called inactive.

Tests used:
Experiment in all cases: CellTox Green cytotoxicity fluorescence relative to DMSO vehicle (fold of vehicle RFU); higher = more cell death (loss of membrane integrity), active = 2 or more
[1] = system: CMK
Method in brief: (§1)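 CellTox Green reagent was added when MV4-11, CMK and Kasumi-1 cells were seeded at 4.0 × 10^4 cells per well, and single compounds from the Selleckchem apoptosis library were added at final 0.01, 0.1 and 1 µM in DMSO (vehicle 0.1% DMSO). Fluorescence at Ex 485 nm and Em 520 nm was read after 24, 48 and 72 h at 37 °C, 5% CO2. The reported cytotoxicity corresponds to loss of membrane integrity, given as fold of the DMSO vehicle.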

[2] = system: Kasumi-1
Method in brief: as §1

[3] = system: MV4-11
Method in brief: as §1

Row | SMILES | CellTox Green cytotoxicity fluorescence ([1]; 0.01 µM, 24 h) | CellTox Green cytotoxicity fluorescence ([1]; 0.01 µM, 48 h) | CellTox Green cytotoxicity fluorescence ([1]; 0.01 µM, 72 h) | CellTox Green cytotoxicity fluorescence ([1]; 0.1 µM, 24 h) | CellTox Green cytotoxicity fluorescence ([1]; 0.1 µM, 48 h) | CellTox Green cytotoxicity fluorescence ([1]; 0.1 µM, 72 h) | CellTox Green cytotoxicity fluorescence ([1]; 1 µM, 24 h) | CellTox Green cytotoxicity fluorescence ([1]; 1 µM, 48 h) | CellTox Green cytotoxicity fluorescence ([1]; 1 µM, 72 h) | CellTox Green cytotoxicity fluorescence ([2]; 0.01 µM, 24 h) | CellTox Green cytotoxicity fluorescence ([2]; 0.01 µM, 48 h) | CellTox Green cytotoxicity fluorescence ([2]; 0.01 µM, 72 h) | CellTox Green cytotoxicity fluorescence ([2]; 0.1 µM, 24 h) | CellTox Green cytotoxicity fluorescence ([2]; 0.1 µM, 48 h) | CellTox Green cytotoxicity fluorescence ([2]; 0.1 µM, 72 h) | CellTox Green cytotoxicity fluorescence ([2]; 1 µM, 24 h) | CellTox Green cytotoxicity fluorescence ([2]; 1 µM, 48 h) | CellTox Green cytotoxicity fluorescence ([2]; 1 µM, 72 h) | CellTox Green cytotoxicity fluorescence ([3]; 0.01 µM, 24 h) | CellTox Green cytotoxicity fluorescence ([3]; 0.01 µM, 48 h) | CellTox Green cytotoxicity fluorescence ([3]; 0.01 µM, 72 h) | CellTox Green cytotoxicity fluorescence ([3]; 0.1 µM, 24 h) | CellTox Green cytotoxicity fluorescence ([3]; 0.1 µM, 48 h) | CellTox Green cytotoxicity fluorescence ([3]; 0.1 µM, 72 h) | CellTox Green cytotoxicity fluorescence ([3]; 1 µM, 24 h) | CellTox Green cytotoxicity fluorescence ([3]; 1 µM, 48 h) | CellTox Green cytotoxicity fluorescence ([3]; 1 µM, 72 h)
1 | C=CC(=O)N1CC(=Cc2ccc([N+](=O)[O-])cc2)C(=O)C(=Cc2ccc([N+](=O)[O-])cc2)C1 | 0.921 | 0.908 | 0.929 | 1.13 | 1.16 | 1.07 | 2.14 (active) | 3.36 (active) | 2.48 (active) | 1.01 | 0.937 | 0.951 | 1.01 | 1.05 | 1.04 | 1.25 | 1.78 | 1.95 | 0.967 | 0.965 | 0.983 | 1.11 | 1.66 | 1.78 | 1.68 | 2.12 (active) | 1.92
2 | C=CC(=O)N1CCC(Oc2cc3c(Nc4ccc(Cl)c(Cl)c4F)ncnc3cc2OC)CC1 [Poziotinib] | 1.02 | 1.01 | 1.02 | 1.03 | 1.02 | 1.02 | 0.999 | 1 | 0.915 | 0.992 | 0.982 | 0.982 | 1.03 | 1.02 | 1.02 | 0.994 | 1 | 1.04 | 0.975 | 0.986 | 0.988 | 1.02 | 1.02 | 1.03 | 1.01 | 1.03 | 1.09
3 | C=CC(=O)N1CCN(C(=O)CNc2cc(I)c(Cl)cc2O)CC1 [K-Ras(G12C) inhibitor 12] | 1.01 | 0.986 | 0.963 | 0.999 | 0.997 | 0.992 | 0.992 | 1 | 1.02 | 0.989 | 1.01 | 1 | 1.01 | 0.982 | 0.979 | 0.995 | 0.964 | 0.958 | 0.959 | 0.976 | 0.971 | 0.991 | 0.991 | 1.01 | 0.993 | 0.996 | 1.03
4 | COc1nc(OCc2cccc(-c3ccccc3)c2C)ccc1CNCCNC(C)=O [PD-1/PD-L1 inhibitor 2] | 1.01 | 0.96 | 0.968 | 0.99 | 0.951 | 0.928 | 0.99 | 0.983 | 0.956 | 1 | 0.98 | 0.994 | 0.997 | 1.02 | 1.01 | 0.978 | 1 | 0.999 | 1.02 | 0.96 | 1 | 0.984 | 0.959 | 0.944 | 0.985 | 1 | 1.01
5 | Cc1c(C(=O)Nc2ccc(Oc3ccnc4[nH]cc(-c5ccccc5)c34)c(F)c2)c(=O)n(-c2ccc(F)cc2)n1C | 1.01 | 1.02 | 1.1 | 0.997 | 1.02 | 1.01 | 0.945 | 0.956 | 1.02 | 1.01 | 1.02 | 0.998 | – | – | – | 0.84 | 0.814 | 0.805 | 1.01 | 1.03 | 1.06 | 1.05 | 1.23 | 1.41 | 1.03 | 1.24 | 1.49
6 | FC(F)(F)c1ccc(CNc2ccc(Cc3c[nH]c4ncc(Cl)cc34)cn2)cn1 [Pexidartinib] | 1.01 | 1 | 0.979 | 0.99 | 1 | 0.967 | 0.964 | 0.989 | 0.967 | 0.99 | 0.998 | 0.956 | 1 | 1 | 1.03 | 1.04 | 1.12 | 1.2 | 1.01 | 1 | 1.01 | 1.07 | 1.17 | 1.21 | 1.09 | 1.41 | 1.74
